GAA850 FXN act = frataxin GAA850 promoter activation; HEK293 lucGAA850 FXN promoter luciferase reporter, 24 h; percent of 10 µM SAHA response; activation, % at 6 µM; actives 0.56% (n = 360,000); AID 540364;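 active means activation above the average of all compounds screened plus 3 SD, cutoff fixed separately per campaign, cut at about 7.5% in these data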
GalR3 antagonist = antagonists of human GalR3. AID 651719. O60755. HEK293 GalR3-CNG cAMP membrane potential fluorescence; galR3 body fused to GalR1 C-terminus. inhibition, % at 3 µM. actives 0.44% (n = 360,000);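 active means inhibition above the screen-wide average plus 3 SD, cut at about 13% in these data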;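 further: forskolin and galanin both at EC90 stimulate the cells; cAMP rise reported by CNG channel membrane potential dye signal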
Target sequence (O60755 1-299 limits assumed): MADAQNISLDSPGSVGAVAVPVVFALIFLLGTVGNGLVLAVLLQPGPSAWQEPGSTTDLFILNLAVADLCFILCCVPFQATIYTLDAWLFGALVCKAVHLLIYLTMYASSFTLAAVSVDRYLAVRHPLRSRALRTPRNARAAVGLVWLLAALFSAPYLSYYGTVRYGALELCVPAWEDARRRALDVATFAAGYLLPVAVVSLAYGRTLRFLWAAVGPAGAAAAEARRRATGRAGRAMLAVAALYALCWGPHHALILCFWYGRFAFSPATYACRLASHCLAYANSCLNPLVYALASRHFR
COUP-TFII inh = inhibitors of human COUP-TFII (NR2F2) | P24468 | HEK293T NGFI-A luciferase reporter, luminescence | inhibition, % at 8.6 µM | actives 0.7% (n = 370,000) | AID 686940;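 active means inhibition above a per-plate cutoff, mean inhibition of test wells between control levels plus 3 SD, cut at about 38% in these data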;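 further: cells cotransfected with COUP-TFII expression vector driving the NGFI-A reporter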
Target sequence (P24468 whole entry, looked up): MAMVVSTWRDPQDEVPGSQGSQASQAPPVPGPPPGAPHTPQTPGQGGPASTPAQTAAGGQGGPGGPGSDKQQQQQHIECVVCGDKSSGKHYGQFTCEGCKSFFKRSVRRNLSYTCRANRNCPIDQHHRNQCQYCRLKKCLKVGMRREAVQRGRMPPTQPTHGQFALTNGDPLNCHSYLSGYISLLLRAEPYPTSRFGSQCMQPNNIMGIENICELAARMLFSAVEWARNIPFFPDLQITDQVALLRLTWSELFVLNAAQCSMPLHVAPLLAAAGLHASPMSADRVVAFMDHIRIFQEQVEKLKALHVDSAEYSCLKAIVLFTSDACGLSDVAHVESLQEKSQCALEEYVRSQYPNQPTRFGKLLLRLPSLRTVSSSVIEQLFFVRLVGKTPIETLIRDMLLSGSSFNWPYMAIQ
H9c2 protect = modulators protecting cardiomyocytes from myocardial damage; H9c2 cardiomyocytes, H2O2 injury protection, ATPLite, 2 h; protection from H2O2 cell death, % at 20 µM; actives 0.63% (n = 360,000); AID 588492;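 active means compounds giving at least 50% protection of heart cells from peroxide-induced death in the single-dose screen, raw or plate-pattern-corrected value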
Gli-Sufu block = antagonists of Gli-Sufu signaling | Sufu-KO-LIGHT fibroblasts, Gli luciferase reporter luminescence | AID 588413 | inhibition, % at 5 µM | actives 0.74% (n = 340,000);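 active means inhibition above about 55%, limit read from the data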
SMARCA2 activ = increases SMARCA2 function in MMTV reporter cells. MG213 cells, MMTV-luciferase reporter, dexamethasone, overnight. activation, % at 9.1 µM. actives 1% (n = 370,000). AID 652017; in the data active means activation above about 7.8%
Gal4-VP16 ctr = inhibits VP16 reporter, flagging COUP-TFII antagonist hits | actives 25% (n = 2,500) | AID 687007 | inhibition, % at 8.5 µM | shares compounds with COUP-TFII inh | HEK293 Gal4-VP16 luciferase reporter, luminescence; in the data active means inhibition above about 13%
NR2F2 inh conf = COUP-TFII (NR2F2) inhibition, confirmation assay; shares compounds with COUP-TFII inh; HEK293 NGFI-A luciferase reporter, luminescence; inhibition, % at 8.5 µM; actives 45% (n = 2,500);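 active means mean inhibition over three repeats above a set limit taken from the earlier primary screen, cut at about 38% in these data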
Large screens that a line does not name were inactive (follow-up assays come after a bar, where shown). Rows were chosen to be rich in hits. Some 3.4% of all compounds tested hit in one or more screens of this group.

O=C(CCCc1ccccc1)c1ccc2c(c1)OCCO2	COUP-TFII inh 85 | Gal4-VP16 ctr 49 | NR2F2 inh conf 90
O=C(NC(=S)Nc1ccc(O)cc1)C1CCCC1	none
Cc1ccc(C(=O)Nc2cc(C(C)C)c(O)c(C(C)C)c2)cc1	COUP-TFII inh 45.9 | Gal4-VP16 ctr inactive | NR2F2 inh conf inactive
O=C(Nc1cc(S(=O)(=O)N2CCCCC2)ccc1O)c1ccccc1NS(=O)(=O)c1ccc(F)cc1	none
Cc1ccc2[nH]cc(/C=C/c3cc[n+](C)cc3)c2c1	COUP-TFII inh 42.9 | Gal4-VP16 ctr inactive | NR2F2 inh conf inactive
O=C(O)CCCCCN1C(=O)CSC1=S	COUP-TFII inh 45.5 | Gal4-VP16 ctr inactive | NR2F2 inh conf inactive
C=CCN(Cc1ccccc1)C(C#CC(=C)C)Cc1ccccc1 (centres undefined)	none (no result: GAA850 FXN act, GalR3 antagonist, H9c2 protect, Gli-Sufu block)
CCN(CC)S(=O)(=O)c1cc(NC(=O)C2CC(=O)N(Cc3ccccc3)C2)ccc1Cl (centres undefined)	COUP-TFII inh 53.1 | Gal4-VP16 ctr inactive | NR2F2 inh conf inactive
O=C1C2C3C=CC(CC3)C2C(=O)N1/N=C/c1ccc(O)c(O)c1 (centres undefined)	none
Cc1ccccc1-c1nnc(Cc2ccccc2)o1	none
CC(=O)c1c(N2CCCC2)nc(=S)n(-c2ccccc2)c1C	none
O=C(c1ccccc1)c1ccc(OCCCN2CCCC2)cc1	none
COc1ccccc1NS(=O)(=O)c1ccc(-c2cnc(C3CC3)o2)cc1	none
O=c1cc(NCCCO)c2ccccc2o1	none
CN1CCN(c2ccc(-c3ccc4ccccc4n3)cc2)CC1	COUP-TFII inh 89.5, Gli-Sufu block 88.4 | Gal4-VP16 ctr 52.0 | NR2F2 inh conf 90.5
CCOC(=O)C1CCCCN1C(=O)CCc1c(C)nc2cc(-c3ccccc3)nn2c1C (centres undefined)	COUP-TFII inh 52 | Gal4-VP16 ctr inactive | NR2F2 inh conf inactive
O=C(NCCc1ccccc1)c1ccc2c(c1)OCCCO2	COUP-TFII inh 88, Gli-Sufu block 70 | Gal4-VP16 ctr 72 | NR2F2 inh conf 91
COc1ccc(NS(=O)(=O)c2cccc(C(=O)OCC(=O)N3CCN(c4ccc(OC)cc4)CC3)c2)cc1	COUP-TFII inh 39.4 | Gal4-VP16 ctr inactive | NR2F2 inh conf inactive
CCN1C(=O)[C@H]2[C@H]3CN=C(SCc4ccc(C)cc4)N3[C@@](CC)(C(=O)OC)[C@H]2C1=O	none
O=C(c1ccc(Oc2ccc([N+](=O)[O-])cc2)cc1)N1CCCCCC1	COUP-TFII inh 47 | Gal4-VP16 ctr inactive | NR2F2 inh conf inactive
C[C@@H]1C[C@@H]2O[C@H]2CCCCC(=O)Cc2cc(O)cc(O)c2C(=O)O1	COUP-TFII inh 63.5 (no result: GAA850 FXN act, GalR3 antagonist, H9c2 protect, Gli-Sufu block) | Gal4-VP16 ctr 59.2 | NR2F2 inh conf 65.4
CN(C)c1ccc(Nc2ncnc3ccc(Br)cc23)cc1	COUP-TFII inh 38.2 | Gal4-VP16 ctr inactive | NR2F2 inh conf inactive
Cc1ccc(NC(=O)C2CCN(c3ncnc4sc(C)c(C)c34)CC2)cc1S(=O)(=O)N(C)C	COUP-TFII inh 48.4 | Gal4-VP16 ctr inactive | NR2F2 inh conf inactive
COc1cc(CNc2ccc(CNc3ncn[nH]3)cc2)ccc1OCC(=O)NC(C)(C)C	COUP-TFII inh 41.7 | Gal4-VP16 ctr inactive | NR2F2 inh conf inactive
CCOC(=O)/C=C1\CN(Cc2cc(OC)c(OC)c(OC)c2)S(=O)(=O)c2ccc(C(F)(F)F)cc21	COUP-TFII inh 48 | Gal4-VP16 ctr inactive | NR2F2 inh conf inactive
Cn1c(=O)c2c(nc(SCC(=O)c3cccs3)n2Cc2ccc(F)cc2)n(C)c1=O	none
O=C(O)CCCN1C(=O)/C(=C\c2ccco2)SC1=S	COUP-TFII inh 44 | Gal4-VP16 ctr 50 | NR2F2 inh conf inactive
O=c1c2ccccc2nc2n1C(CSCc1ccc(Cl)cc1)CS2 (centres undefined)	COUP-TFII inh 42.4 | Gal4-VP16 ctr inactive | NR2F2 inh conf inactive
CC[n+]1ccc(/C=C/c2c[nH]c3ccccc23)cc1	COUP-TFII inh 50.7 | Gal4-VP16 ctr inactive | NR2F2 inh conf inactive
Cc1c(CCC(=O)N2CCC(C(=O)O)(c3ccccc3)CC2)c(=O)oc2cc3oc4c(c3cc12)CCCC4	COUP-TFII inh 53.4 | Gal4-VP16 ctr 37.0 | NR2F2 inh conf inactive
O=C(NCc1cccc(Cl)c1)c1cccc2c(-c3cccnc3)coc12	COUP-TFII inh 42 (no result: Gli-Sufu block) | Gal4-VP16 ctr inactive | NR2F2 inh conf inactive
COc1ccc(-c2noc(-c3cccc(Cl)c3)n2)cc1OC	none
O=C(NCCN1CCC(Cc2ccccc2)CC1)C1CCCN(S(=O)(=O)c2ccccc2)C1 (centres undefined)	none (no result: GAA850 FXN act, GalR3 antagonist, H9c2 protect, Gli-Sufu block)
COc1cccc(-n2ccnc2SCC(=O)N2CCc3ccccc32)c1	none
COc1cccc(/C=C2\SC(=S)N(CCCC(=O)N3CCCCC3CCO)C2=O)c1 (centres undefined)	COUP-TFII inh 39 | Gal4-VP16 ctr 31 | NR2F2 inh conf inactive
FC(F)(F)c1cccc(NC(=S)N(CCCN2CCCC2)Cc2cccn2Cc2ccc(Cl)cc2)c1	COUP-TFII inh 38 | Gal4-VP16 ctr inactive | NR2F2 inh conf inactive
Cc1cc(C)cc(NC(=S)NCc2cccn2C)c1	none (no result: GalR3 antagonist, COUP-TFII inh, SMARCA2 activ)
CCc1ccc(NC(=O)C2=CC(c3ccc(OC)c(OC)c3)=NS(=O)(=O)N2C)cc1	COUP-TFII inh 38 (no result: GalR3 antagonist) | Gal4-VP16 ctr inactive | NR2F2 inh conf inactive
COc1ccc(/C(N)=N/OC(=O)c2ccc([N+](=O)[O-])c(C)c2)cc1OC	none
Cc1sc(-c2ccccn2)nc1OC(=O)c1ccc(F)cc1F	COUP-TFII inh 37.8 | Gal4-VP16 ctr inactive | NR2F2 inh conf inactive
COc1ccc(NC(=O)C2Cc3c(-c4cccc(F)c4)ccnc3O2)cc1OC (centres undefined)	COUP-TFII inh 52 (no result: Gli-Sufu block) | Gal4-VP16 ctr inactive | NR2F2 inh conf inactive
CCOC(=O)c1cccc(NC(=O)COc2nsnc2N2CCOCC2)c1	none
Cc1cc(C)c(C(=O)C(C)OC(=O)Cc2n[nH]c(=O)c3ccccc23)cc1C (centres undefined)	none
COc1cccc2c1C(=O)c1c(O)c3c(c(O)c1C2=O)CC(O)(C(C)=O)CC3OC1CC(N(C)C)C(O)C(C)O1 (centres undefined)	COUP-TFII inh 53.2, Gli-Sufu block 68.7 | Gal4-VP16 ctr 14.8 | NR2F2 inh conf inactive
NC(=O)CSc1nc2sc3c(c2c2ncnn12)CCCC3	none
C[C@@H]1C[C@H]2O[C@@H]2/C=C\C=C\C(=O)Cc2cc(O)cc(O)c2C(=O)O1	COUP-TFII inh 85.7 (no result: GAA850 FXN act, GalR3 antagonist, H9c2 protect, Gli-Sufu block) | Gal4-VP16 ctr 38.1 | NR2F2 inh conf inactive
COc1ccc(OCC(=O)Nc2ccc3c(c2)nc(CCN2CCCC2)n3C)cc1	none
CC(=C\c1ccccc1)/C=C1/SC(=S)N(CCCC(=O)O)C1=O	COUP-TFII inh 38 | Gal4-VP16 ctr 73 | NR2F2 inh conf 51

Bioassay records: PubChem, several laboratories
